Here are results for 39 compounds from PubChem BioAssay (EPA / NIEHS).

“And” between values parts separate entries of the source, which are not always exact repeats. Equal values may be shown once. Results filed as inconclusive are left out. Some structures have more than one record in an assay (separate samples or runs), and their calls can disagree. The source made the active and inactive calls. How the source made its calls: active means hit-call score of the fitted dose curve at least 0.9, where 1 is the maximum; inconclusive means response in the unintended direction; inactive means score below 0.9.

This assay in a line: TOX21_p53_BLA_p3_viability: Viability Assessment in the Tox21 HCT-116 p53 Agonism Beta-lactamase Assay, Phase 3 (AID 2283593).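 Further: cells exposed to compound for 16 h before reading.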 An excerpt: TOX21_p53_BLA_p3 is a cell-based, single-readout assay that uses HCT116, a human intestinal cell line, […] in a 1536-well plate.TOX21_p53_BLA_p3_viability is an assay readout measuring cellular ATP content and detected with CellTiter-Glo Luciferase-coupled ATP quantitation.TOX21_p53_BLA_p3_viability used a type of viability reporter where loss-of-signal activity can be used to understand changes in the cell viability. Furthermore, this assay endpoint can be referred to as a secondary readout, because this assay has produced multiple assay endpoints where this one serves a viability function. To generalize the intended target to other relatable targets, this assay endpoint is annotated to the cell cycle intended target family, where the subfamily is cytotoxicity.
Thawing Method: Place 14 mL of pre-warmed thaw medium into a 15 mL of conical tub. Remove the vial of cells to be thawed from liquid nitrogen and thaw rapidly by placing at 37C in a water bath with gentle agitation for 1-2 minutes. Decontaminate the vial by wiping with 70% ethanol before opening in a biological safety cabinet. Transfer the vial contents drop-wise into 14 mL of thaw medium in a sterile 15-mL conical tub. Centrifuge cells at 900 rpm for 4 minutes and resuspend in thaw medium. Transfer contents to the T75 tissue culture flask containing Thaw Medium and place flask in a humidified 37C/5% CO2 incubator. Switch to growth medium at first passage.Propagation Method: Aspirate medium, rinse once in DPBS, add 0.25% Trypsin/EDTA and swirl to coat the cell evenly. Add an equal volume of Growth Medium to inactivate Trypsin after 2-3 minutes incubation at 37C. Centrifuge cells at 900 rpm for 4 minutes and resuspend in growth medium. Cell should be passage or fed at least twice a week.Assay Protocol: Harvest cells from culture in growth medium and resuspend in assay medium. 2.2 Dispense 4000 cells/5 uL/well into 1536-well black/clear bottom plates using a Multidrop dispenser. After the cells were incubated at 37C for 5 hours, 23 nL of compounds dissolved in DMSO were transferred to the assay plate by a PinTool resulting in a 217-fold dilution. Incubate the plates for 16 hours at 37C, 5% CO2. Add 1 uL of 6X LiveBLAzer FRET B/G (CCF4-AM) Substrate Mixture to each well using a BioRAPTR dispenser and incubate the plates at room temperature for 2 hours. Measure fluorescence intensity at 460 and 530 nm emission and 405 nm excitation by an Envision detector. Data is expressed as the ratio of 460nm/530nm emissions. Add 4 uL of Cell-titer Glo to each well using BioRAPTR and incubate the plates at room temperature for […]. For cell viability readout that measures cytotoxicity, 4 ul/well of CellTiter-Glo reagent was added into the assay plates using a Flying Reagent Dispenser. After 30 min incubation at room temperature, the luminescence intensity in the plates was measured using a ViewLux plate reader.
On to `C#C[C@]1(O)CC[C@H]2[C@@H]3CCC4=CC(=O)CC[C@]4(C)[C@H]3CC[C@@]21C`, for which the outcome was inactive.

In the case of `O=[N+]([O-])c1ccc(Nc2ccccc2)cc1`, the compound was called inactive and the AC50 was 61 µM (active).

For the compound `CCC[CH2][Sn]([Cl])([Cl])[CH2]CCC`, the AC50 is 2.47 µM (active) and 1.79 µM (active). Turning to `CC(O)(CS(=O)(=O)c1ccc(F)cc1)C(=O)Nc1ccc(C#N)c(C(F)(F)F)c1` (stereo not given), the call was inactive.

As to `Cc1cccc(N=Nc2ccc(N(C)C)cc2)c1`, the call was inactive. Consider `c1ccc(-c2cccc(-c3ccccc3)c2)cc1`, for which the call was inactive. In the case of `O=[N+]([O-])c1ccccc1O`, the outcome was inactive. `CC(C)CC(C)(c1ccc(O)cc1)c1ccc(O)cc1`: the AC50 is 57.9 µM (active) and 73.5 µM (active). As to `N#CS`, the result was inactive. Still for that read-out and setting: the same measure for `CC(C)C(C)(N)C#N` (stereo not given): “inactive”; for `CC(=Cc1ccccc1)[N+](=O)[O-]`: “inactive”. On the same count and under the same terms, the same measure for `O=C(O)COc1ccc(Cl)cc1`: “inactive”; for `C=C(C)[C@@H]1CC=C(C=O)CC1`: “inactive”; for `C=CCc1ccccc1O`: “inactive”. The same measure, in the same setting: under `CCN(CC)C(=O)C(Cl)=C(C)OP(=O)(OC)OC` stands “inactive”. As to `O=c1[nH]c2ccccc2n1C1CCN(CCCC(c2ccc(F)cc2)c2ccc(F)cc2)CC1`, the AC50 was 67.5 µM (active) and 35.3 µM (active). Regarding `O=C(Nc1ccc(Br)cc1)c1cc(Br)cc(Br)c1O`, the AC50 is 1.12 µM (active) and 641 nM (active) and 1.79 µM (active). The same measure, in the same setting: the same measure for `Cc1cc(SCc2sc(-c3ccc(C(F)(F)F)c(F)c3)nc2C)ccc1OCC(=O)O`: 35.3 µM (active). Regarding `CCCCCCCCCCCCBr`, the compound was classed as inactive. Regarding `O=S(=O)(c1ccc(Cl)cc1)c1cc(Cl)c(Cl)cc1Cl`, the outcome was inactive. Same read-out and setting: under `Cc1cc(C(F)(C(F)(F)F)C(F)(F)F)ccc1NC(=O)c1cccc(I)c1C(=O)NC(C)(C)CS(C)(=O)=O` stands “inactive”; under `CCOC(=O)OC1=C(c2cc(C)ccc2C)C(=O)NC12CCC(OC)CC2` (stereo not given), “inactive”. As to `CC(=O)CN(CC(C)=O)N=O`, the compound was classed as inactive. In the case of `CCCCC(CC)C(=O)Cl` (stereo not given), the call was inactive. With `CCC[CH2][Sn]([CH2]CCC)([CH2]CCC)[CH2]CCC`, the AC50 was 20.2 µM (active).

Turning to `CC(C)[C@@H](Nc1ccc(C(F)(F)F)cc1Cl)C(=O)OC(C#N)c1cccc(Oc2ccccc2)c1` (stereo not given in full), the compound was classed as inactive.

Take `CCOP(=S)(OCC)OP(=S)(OCC)OCC`: the outcome was inactive. Same read-out and setting: under `Nc1ccc(Br)cc1` stands “inactive”; under `O=CCCl`, “inactive”.

As for `O=C(O)c1cc(I)cc(I)c1I`, the compound was classed as inactive. The same measure, in the same setting: under `O=C(NC(=O)c1c(F)cccc1F)Nc1cc(Cl)c(OC(F)(F)C(F)C(F)(F)F)cc1Cl` (stereo not given) stands “inactive”; under `C[C@H]1C(=O)O[C@@H]2CCN3CC=C(COC(=O)[C@](C)(O)[C@]1(C)O)[C@H]23`, “inactive”. With `CCOP(=O)(OCC)OC(=CCl)c1ccc(Cl)cc1Cl`, the outcome was inactive.

Turning to `O=[N+]([O-])c1ccc(Cl)c([N+](=O)[O-])c1`, the AC50 is 86.3 µM (active) and 41.1 µM (active). With `O=NN1CCOCC1`, the call was inactive. Take `C=CCN=C=S`: the result was inactive. Same read-out and setting: the same measure for `CC(c1ccc(O)cc1)c1ccc(O)cc1`: “inactive”.

As to `O=C1C[C@@H]2OCC=C3CN4CC[C@]56c7ccccc7N1[C@H]5[C@H]2[C@H]3C[C@H]46`, the call was inactive.

Turning to `O=C(O)CC(O)(CC(=O)O)C(=O)O`, the result was inactive.

What is called AC50 is the concentration giving half of the maximal activity seen.
